In PubChem BioAssay AID1159580 (chemical genetic matrix, 2015):
Several values for one entry are separate records, joined by “and”; a condition that tells them apart may be missing. Equal entries are not always repeated. About 2,000 (36%) of roughly 5,500 compounds were called active. Roughly 18% stayed inconclusive and do not appear here. Rule as the data show it: active = normalized growth mostly below about 0.91 (no sharp cut-off); inconclusive = no clear call, values can overlap the other calls; inactive = mostly above about 0.92. This is one part of the list.

Experiment: chemical genetic growth profiling, strain panel (AID 1159580);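 also: tested at 20 µM; growth read once vehicle control cultures reached saturation at 30 °C; 1 = growth at the plate median or of vehicle wells; lower values mean less growth of the strain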
Details: S. cerevisiae deletion strains, growth OD

Measured: normalized growth

O=C(c1ccccc1)c1ccc2n1CCC2C(=O)O (stereo not drawn)
inactive: locus YAL013W, strain DEP1, hits give low values 0.993 | locus YAL021C, strain ccr4, hits give low values 0.98 | locus YAL026C, strain drs2, hits give low values 0.983 | locus YAL030W, strain snc1, hits give low values 0.978 | locus YAL040C, strain CLN3, hits give low values 1.01 | locus YBL061C, strain skt5, hits give low values 1.01 | locus YBR009C, strain hhf1, hits give low values 0.991 | locus YBR021W, strain FUR4, hits give low values 0.988 | locus YBR023C, strain chs3, hits give low values 1.01 | locus YBR171W, strain sec66, hits give low values 0.994 | locus YBR229C, strain ROT2, hits give low values 1.01 | locus YBR231C, strain swc5, hits give low values 1.01 | locus YBR279W, strain paf1, hits give low values 1.01 | locus YCL011C, strain gbp2, hits give low values 0.974 | locus YCL016C, strain dcc1, hits give low values 0.995 | locus YCL029C, strain bik1, hits give low values 0.956 | locus YCL061C, strain MRC1 (second series), hits give low values 1.02 | locus YCL069W, strain vba3, hits give low values 0.979 | locus YCR088W, strain abp1, hits give low values 1.01 | locus YDL005C, strain med2, hits give low values 0.967 | locus YDL035C, strain GPR1, hits give low values 0.987 | locus YDL040C, strain nat1, hits give low values 0.997 | locus YDL074C, strain BRE1, hits give low values 1.05 | locus YDL101C, strain DUN1, hits give low values 1 | locus YDL134C, strain PPH21, hits give low values 0.988 | locus YDL185W, strain tfp1, hits give low values 0.958 | locus YDL192W, strain arf1, hits give low values 0.968 | locus YDR001C, strain nth1, hits give low values 0.968 | locus YDR069C, strain doa4, hits give low values 1.01 | locus YDR101C, strain arx1, hits give low values 1.01 | locus YDR137W, strain rgp1, hits give low values 0.945 | locus YDR150W, strain NUM1, hits give low values 0.994 and 1.01 | locus YDR159W, strain sac3, hits give low values 0.955 | locus YDR162C, strain NBP2, hits give low values 0.982 | locus YDR195W, strain ref2 0.975 | locus YDR297W, strain sur2, hits give low values 0.991 | locus YDR318W, strain mcm21, hits give low values 0.969 | locus YDR334W, strain swr1, hits give low values 0.976 | locus YDR335W, strain msn5, hits give low values 0.988 | locus YDR363W, strain ESC2, hits give low values 1.02 | locus YDR388W, hits give low values 0.981 | locus YDR392W, strain spt3, hits give low values 0.935 | locus YDR502C, strain sam2, hits give low values 0.987 | locus YEL003W, strain gim4, hits give low values 0.997 | locus YEL037C, strain rad23, hits give low values 0.984 | locus YEL061C, strain CIN8 (second series), hits give low values 0.999 | locus YEL061C, strain CIN8, hits give low values 0.994 | locus YER002W, strain NOP16, hits give low values 0.998 | locus YER015W, strain faa2, hits give low values 0.99 | locus YER016W, strain bim1, hits give low values 0.988 | locus YER110C, hits give low values 0.96 | locus YER111C, strain swi4, hits give low values 1 | locus YER155C, strain BEM2 (second series), hits give low values 1.01 | locus YER155C, strain BEM2, hits give low values 1 | locus YER167W, strain BCK2, hits give low values 0.997 | locus YFR010W, strain ubp6, hits give low values 0.981 | locus YGL078C, strain dbp3, hits give low values 0.982 | locus YGL086W, strain mad1, hits give low values 0.995 | locus YGL167C, strain pmr1, hits give low values 0.998 | locus YGL173C, strain kem1, hits give low values 1 | locus YGL227W, strain vid30, hits give low values 0.996 | locus YGL240W, strain doc1, hits give low values 1.02 | locus YGL248W, strain PDE1, hits give low values 1.01 | locus YGL253W, strain hxk2, hits give low values 0.974 | locus YGR135W, strain pre9, hits give low values 0.974 | locus YGR252W, strain gcn5, hits give low values 0.996 | locus YHR013C, strain ard1, hits give low values 0.994 | locus YHR027C, strain rpn1, hits give low values 1.01 | locus YHR030C, strain SLT2, hits give low values 0.988 and 0.999 | locus YHR079C, strain IRE1 (second series), hits give low values 0.965 | locus YHR079C, strain IRE1, hits give low values 1.02 | locus YHR094C, strain hxt1, hits give low values 0.985 | locus YHR129C, strain ARP1, hits give low values 0.991 | locus YHR142W, strain chs7, hits give low values 0.975 | locus YHR200W, strain rpn10, hits give low values 0.96 | locus YIL066C, strain RNR3, hits give low values 1 | locus YIL073C, strain SPO22, hits give low values 0.922 | locus YIL125W, strain kgd1, hits give low values 0.985 | locus YIR030C, strain dcg1, hits give low values 0.973 | locus YJL092W, strain hpr5, hits give low values 0.984 | locus YJL095W, strain BCK1 (second series), hits give low values 0.993 | locus YJL095W, strain BCK1, hits give low values 1.03 and 0.992 | locus YJL115W, strain asf1, hits give low values 0.984 | locus YJL129C, strain trk1, hits give low values 1.02 | locus YJL134W, strain LCB3, hits give low values 0.99 | locus YJL154C, strain vps35, hits give low values 0.975 | locus YJL164C, strain tpk1, hits give low values 0.965 | locus YJL166W, strain qcr8, hits give low values 1.02 | locus YJL168C, strain set2, hits give low values 0.979 | locus YJL187C, strain SWE1 (second series), hits give low values 1.01 | locus YJL187C, strain SWE1, hits give low values 0.986 | locus YJR043C, strain POL32, hits give low values 0.997 | locus YJR066W, strain TOR1, hits give low values 0.966
